Inconclusive results are not listed. A call without a number means that no potency is given here. Unmarked numbers belong to inactive results. Activity calls are given as the source filed them. Unless noted, calls come from the whole dose curve.
Experiments:
[1] = Primary qHTS for inhibitors of MERS-S pseudo-typed particle cell entry (AID 1479149); conditions: outcome: dose series up to 57.1 µM unless noted; note: nearly all actives have a fitted effect of over 60% in size
[2] = Primary qHTS for Vero E6 cytotoxicity: counterscreen for inhibitors of SARS-S pseudo-typed particle cell entry (AID 1479150)
[3] = Cytotoxicity counterscreen for inhibitors of SARS-CoV-2 cell entry (AID 1645845); conditions: outcome: dose series up to 57.1 µM unless noted; note: nearly all actives have a fitted effect of over 50% in size; for activity change, negative = cytotoxicity: series mostly up to about 57 µM
In short: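 48 h compound treatment (after 1 h preincubation), HEK293-ACE2 cells, 37 C/5% CO2; ATP luminescence endpoint; normalized to cell wells and media blanks.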

[4] = biological target: Cytochrome P450 2D6 (Homo sapiens) (UniProt P10635); assay: Cytochrome P450 family 2 subfamily D member 6 (CYP2D6) small molecule antagonists: luciferase biochemical (cell-free) qHTS assay (AID 1645840; active = well fitted curve in the direction sought with a large enough effect in the repeat runs; an effect the other way counts as inactive or inconclusive; note: nearly all actives have a fitted effect of over 55% in size; note: potency is the fitted concentration of half-maximal effect)
In short: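 P450-Glo luminescent screen: recombinant CYP2D6 enzyme–proluciferin substrate mix preincubated with compound 10 min at room temperature, then NADPH regeneration added for 1 h at room temperature. Detection reagent added for 20 min; luciferin light read as relative luminescence units.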

[5] = biological target: Cytochrome P450 2C9 (Homo sapiens) (UniProt P11712); assay: Cytochrome P450 family 2 subfamily C member 9 (CYP2C9) small molecule antagonists: luciferase biochemical (cell-free) qHTS assay (AID 1645842; active = well fitted curve in the direction sought with a large enough effect in the repeat runs; an effect the other way counts as inactive or inconclusive; note: nearly all actives have a fitted effect of over 55% in size; note: potency is the fitted concentration of half-maximal effect)
In short: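 Luminescence, after 20 min with luciferin detection reagent, reflected CYP2C9 turnover during a 1 h NADPH-driven reaction at 37C. Enzyme-substrate mix contained 0.4% bovine serum albumin and was preincubated with compound 10 min at room temperature.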

[6] = Primary qHTS for inhibitors of La Crosse Virus (LACV) - induced cell death in SH-SY5Y cells (AID 1508616; active = well fitted curve in the direction sought with a large enough effect; an effect the other way counts as inactive or inconclusive;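 note: top concentration of the series differs between compounds; higher means more rescue of cells from virus-induced death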)
In short: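 SH-SY5Y cells (6000/well) plated 24 h, then given compounds by pin transfer and LACV at 0.01 MOI for 6 days at 37C. Viability measured by ATPLite luminescence, normalized to infected DMSO and uninfected DMSO.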

[7] = biological target: Calcium and integrin-binding protein 1 (Homo sapiens) (UniProt Q99828); assay: Validation qHTS for Identification of Calcium Integrin Binding protein 1 (CIB1) Competitor (AID 1508618; active = well fitted curve in the direction sought with a large enough effect; an effect the other way counts as inactive or inconclusive)
In short: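 Displacement of FITC-alphaIIb peptide (100 nM) from CIB1-GST (1 uM) is monitored by polarization in quantitative HTS format; buffer carries 5 mM CaCl2 and 125 mM NaCl at pH 7.4, incubations are at room temperature.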

[8] = biological target: Calcium and integrin-binding protein 1 (Homo sapiens) (UniProt Q99828); assay: Primary qHTS for Identification of Calcium Integrin Binding Protein 1 (CIB1) Competitor (AID 1508620; active = well fitted curve in the direction sought with a large enough effect; an effect the other way counts as inactive or inconclusive;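 note: GST tagged CIB1 binding a fluorescein labelled alphaIIb integrin peptide tracer; top concentration of the series differs between compounds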)
In short: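 CIB1-GST (1 uM final) and compound incubated 15 min at room temperature before adding FITC-alphaIIb peptide tracer (100 nM final). Competition for binding read by fluorescence polarization (ex 480, em 540) after another 15 min at room temperature.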

[9] = Primary qHTS for inhibitors of nuclear receptor binding SET domain protein 2 (NSD2) in an isogenic RCH-ACV NSD2 p.E1099K mutant (9B) (AID 1645876; active = well fitted curve in the direction sought with a large enough effect; an effect the other way counts as inactive or inconclusive; note: nearly all actives have a fitted effect of over 70% in size)

Cytochrome P450 2D6 (Homo sapiens), sequence (P10635 whole entry, looked up): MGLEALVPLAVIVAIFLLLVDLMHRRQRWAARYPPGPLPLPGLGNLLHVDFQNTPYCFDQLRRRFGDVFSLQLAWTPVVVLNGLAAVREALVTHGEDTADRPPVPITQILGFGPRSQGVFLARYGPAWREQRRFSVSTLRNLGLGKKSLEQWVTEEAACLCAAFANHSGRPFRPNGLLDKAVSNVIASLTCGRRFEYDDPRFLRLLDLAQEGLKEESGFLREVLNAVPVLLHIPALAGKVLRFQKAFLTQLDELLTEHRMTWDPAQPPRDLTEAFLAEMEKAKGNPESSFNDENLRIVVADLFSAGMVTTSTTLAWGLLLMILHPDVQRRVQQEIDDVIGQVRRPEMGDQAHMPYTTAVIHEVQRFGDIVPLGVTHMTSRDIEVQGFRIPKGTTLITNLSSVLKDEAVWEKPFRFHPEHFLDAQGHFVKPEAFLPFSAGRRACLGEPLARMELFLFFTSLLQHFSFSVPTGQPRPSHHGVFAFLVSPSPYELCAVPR
Cytochrome P450 2C9 (Homo sapiens), sequence (P11712 whole entry, looked up): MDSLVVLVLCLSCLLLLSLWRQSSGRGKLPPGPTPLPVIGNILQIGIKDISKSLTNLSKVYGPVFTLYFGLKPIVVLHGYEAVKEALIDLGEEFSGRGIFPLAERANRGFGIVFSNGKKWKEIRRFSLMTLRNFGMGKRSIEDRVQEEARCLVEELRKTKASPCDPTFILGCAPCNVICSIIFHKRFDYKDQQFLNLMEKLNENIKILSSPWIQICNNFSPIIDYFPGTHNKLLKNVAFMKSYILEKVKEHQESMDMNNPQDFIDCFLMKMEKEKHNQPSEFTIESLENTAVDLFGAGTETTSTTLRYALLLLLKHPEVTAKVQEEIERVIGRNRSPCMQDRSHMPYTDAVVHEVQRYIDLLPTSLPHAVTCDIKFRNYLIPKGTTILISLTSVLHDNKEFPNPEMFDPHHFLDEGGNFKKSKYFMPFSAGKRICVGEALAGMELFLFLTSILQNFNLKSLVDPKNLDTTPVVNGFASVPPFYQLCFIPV
Calcium and integrin-binding protein 1 (Homo sapiens), sequence (Q99828 whole entry, looked up): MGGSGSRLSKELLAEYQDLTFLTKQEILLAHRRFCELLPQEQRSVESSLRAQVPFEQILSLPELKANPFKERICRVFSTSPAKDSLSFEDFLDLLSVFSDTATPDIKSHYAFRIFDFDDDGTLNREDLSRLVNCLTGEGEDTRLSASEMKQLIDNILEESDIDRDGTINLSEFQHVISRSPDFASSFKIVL

O=C(OCCN1CCCCC1)C(O)(c1ccccc1)c1ccccc1
outcome [1]: inactive | Potency [2]: inactive | outcome [3]: inactive

O=[N+]([O-])C(Br)(CO)CO
outcome [1]: inactive | Potency [2]: inactive | Potency [4]: inactive | Potency [5]: 6.74 µM (active) | outcome [3]: inactive

C[C@@H]([C@H](O)c1ccccc1)N(C)C
outcome [1]: inactive | Potency [2]: inactive | outcome [3]: inactive

COc1ccc(OC)c(C(O)C(C)N)c1 (stereo unspecified)
outcome [1]: inactive | Potency [2]: inactive | Potency [6]: inactive | Potency [7]: inactive | Potency [4]: inactive | Potency [5]: inactive | outcome [3]: inactive

ClC1C(Cl)C(Cl)C(Cl)C(Cl)C1Cl (stereo unspecified)
outcome [1]: inactive | Potency [2]: inactive | Potency [4]: inactive | Potency [5]: inactive | outcome [3]: inactive

CN1[C@H]2CC[C@@H]1[C@@H](C(=O)O)[C@@H](OC(=O)c1ccccc1)C2
outcome [1]: inactive [at 114 µM] | Potency [2]: inactive | outcome [3]: inactive

COc1cc2c(cc1OC)[C@@]13CCN4CC5=CCO[C@H]6CC(=O)N2[C@H]1[C@H]6[C@H]5C[C@H]43
outcome [1]: inactive | Potency [2]: inactive | Potency [8]: inactive | outcome [3]: inactive | Potency [9]: inactive

O=C1OC2(c3cc(Br)c(O)cc3Oc3c2cc(Br)c(O)[c]3[Hg])c2ccccc21 (stereo unspecified)
outcome [1]: inactive

C[C@]12CCC(=O)C=C1C=C[C@@H]1[C@@H]2CC[C@@]2(C)[C@H]1CC[C@@]2(O)CCC(=O)O
outcome [1]: inactive | Potency [2]: inactive | outcome [3]: inactive

C[N+]1(C)CCCCC1COC(=O)C(O)(c1ccccc1)c1ccccc1 (stereo unspecified)
outcome [1]: inactive | Potency [2]: inactive | outcome [3]: inactive

CCOc1ccc2c3c1O[C@H]1[C@@H](O)C=C[C@H]4[C@@H](C2)N(C)CC[C@@]341
outcome [1]: inactive | Potency [2]: inactive | outcome [3]: inactive

FC(F)OC(F)(F)C(F)Cl (stereo unspecified)
outcome [1]: inactive | Potency [2]: inactive | outcome [3]: inactive

CCOC(=O)c1ccccc1C(=O)OCC
outcome [1]: inactive | Potency [2]: inactive | Potency [4]: inactive | outcome [3]: inactive

CCC1(CC)C(=O)NC(=O)N(C)C1=O
outcome [1]: inactive | Potency [2]: inactive | outcome [3]: inactive

CC(C)CCON=O
outcome [1]: inactive | Potency [2]: inactive | outcome [3]: inactive

CC(C)CCC(=O)O[C@H]1CC[C@H]2[C@@H]3CCC4=CC(=O)CC[C@]4(C)[C@H]3CC[C@]12C
outcome [1]: inactive | Potency [2]: inactive | outcome [3]: inactive

O=P(O)(O)C(Cl)(Cl)P(=O)(O)O
outcome [1]: inactive [at 5.34 µM] | outcome [2]: inactive [at 5.34 µM] | activity change, negative = cytotoxicity [3]: 3.8% [at 5.25 µM]

CCCCCCC(=O)O[C@H]1CC[C@H]2[C@@H]3CC[C@H]4CC(=O)C=C(C)[C@]4(C)[C@H]3CC[C@]12C
outcome [1]: inactive | Potency [2]: inactive | outcome [3]: inactive

CC(N)Cc1ccc(O)cc1 (stereo unspecified)
outcome [1]: inactive | Potency [2]: inactive | outcome [3]: inactive

O=S(=O)(O)c1cc(O)ccc1O
outcome [1]: inactive | Potency [2]: inactive | outcome [3]: inactive

C[C@]12CC[C@H](OS(=O)(=O)O)CC1=CC[C@@H]1[C@@H]2CC[C@]2(C)C(=O)CC[C@@H]12
outcome [1]: inactive | Potency [2]: inactive | outcome [3]: inactive

NCC(O)c1cccc(O)c1 (stereo unspecified)
outcome [1]: inactive | Potency [2]: inactive | Potency [4]: inactive | Potency [5]: inactive | outcome [3]: inactive

O=c1[nH]cc(N(CCCl)CCCl)c(=O)[nH]1
outcome [1]: inactive [at 114 µM] | Potency [2]: inactive | outcome [3]: inactive

Oc1ccc2c3c1O[C@H]1[C@@H](O)CC[C@@]4(O)[C@@H](C2)N(CC2CCC2)CC[C@]314
outcome [1]: inactive | Potency [2]: inactive | outcome [3]: inactive

O=C(NCNC(=O)NC1C(=O)NC(=O)N1CO)NC1C(=O)NC(=O)N1CO (stereo unspecified)
outcome [1]: inactive | Potency [2]: inactive | outcome [3]: inactive

CCCCNCC(O)c1ccc(O)cc1 (stereo unspecified)
outcome [1]: inactive | Potency [2]: inactive | Potency [4]: 9.52 µM (active) | Potency [5]: inactive | outcome [3]: inactive

O=C(O)C(Cl)(Cl)Cl
outcome [1]: inactive | Potency [2]: inactive | outcome [3]: inactive

O=C/C=C/c1ccccc1
outcome [1]: inactive | Potency [2]: inactive | outcome [3]: inactive

CCC1(C)CC(=O)NC(=O)C1
outcome [1]: inactive | Potency [2]: inactive | outcome [3]: inactive [at 114 µM]

CC[N+](C)(CC)CCOC(=O)C(O)(c1ccccc1)c1ccccc1
outcome [1]: inactive | Potency [2]: inactive | outcome [3]: inactive

O=[N+]([O-])c1cc(I)c(O)c(I)c1
outcome [1]: inactive | Potency [2]: inactive | Potency [4]: inactive | outcome [3]: inactive

CCN(CC)C(=O)N[C@H]1C[C@@H]2c3cccc4[nH]cc(c34)C[C@H]2N(C)C1
outcome [1]: inactive | Potency [2]: inactive | outcome [3]: inactive

CCNCC(O)c1cccc(O)c1 (stereo unspecified)
outcome [1]: inactive | Potency [2]: inactive | Potency [4]: inactive | Potency [5]: inactive | outcome [3]: inactive

CCC1C(C)=NN=C(c2ccc(OC)c(OC)c2)c2cc(OC)c(OC)cc21 (stereo unspecified)
outcome [1]: inactive | Potency [2]: inactive | outcome [3]: inactive

CCCC(=O)OC(C(Cl)(Cl)Cl)P(=O)(OC)OC (stereo unspecified)
outcome [1]: inactive [at 114 µM] | Potency [2]: inactive | outcome [3]: inactive [at 114 µM]

O=C1C[C@@H]2OCC=C3CN4CC[C@]56c7ccccc7N1[C@H]5[C@H]2[C@H]3C[C@H]46
outcome [1]: inactive | Potency [2]: inactive | Potency [8]: inactive | outcome [3]: inactive | Potency [9]: inactive

Reference: PubChem BioAssay (NCATS)
